Compound activity (PubChem BioAssay)
BJeLR viability: BJeLR cell viability loss; BJeLR (HRASV12) viability, CellTiter-Glo ATP luminescence, 48 h; inhibition, % (test concentration not listed); 300,000 compounds, 0.17% hits; AID 1554; in the data active means inhibition above about 50%
PrPC TRFRET: reduces human prion protein on the cell surface | P04156 | 370,000 compounds, 0.43% hits | inhibition, % at 13.8 µM | cell surface PrPC, TR-FRET read-out; in the data active means inhibition above about 24%; further: 0% = median of the test wells and 100% = reference compound wells
GDH-TPI inh: GDH-TPI coupled enzyme inhibition counter-screen; inhibition, % at 4.8 µM; 360,000 compounds, 1.2% hits; GDH-TPI coupled enzyme counterscreen, NADH absorbance; in the data active means inhibition above about 30%;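 further: 0% = DMSO wells and 100% = wells lacking the enzyme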
RecA intein inh: inhibitors of M. tuberculosis RecA intein splicing. inhibition, % (no concentration beside the values). P9WHJ3. 290,000 compounds, 0.75% hits. cell-free RecA intein splicing, fluorescence; in the data active means inhibition above about 30%;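 further: 0% = vehicle wells and 100% = reference inhibitor control wells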
Mtb FBA inh: inhibits M. tuberculosis FBA enzyme; P9WQA3; purified M. tuberculosis FBA, fluorescence read-out; inhibition, % at 1 µM; 360,000 compounds, 2.3% hits; AID 588726; in the data active means inhibition above about 27%;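 further: 0% = vehicle and 100% = reference inhibitor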
Target sequence (P9WQA3 whole entry, looked up): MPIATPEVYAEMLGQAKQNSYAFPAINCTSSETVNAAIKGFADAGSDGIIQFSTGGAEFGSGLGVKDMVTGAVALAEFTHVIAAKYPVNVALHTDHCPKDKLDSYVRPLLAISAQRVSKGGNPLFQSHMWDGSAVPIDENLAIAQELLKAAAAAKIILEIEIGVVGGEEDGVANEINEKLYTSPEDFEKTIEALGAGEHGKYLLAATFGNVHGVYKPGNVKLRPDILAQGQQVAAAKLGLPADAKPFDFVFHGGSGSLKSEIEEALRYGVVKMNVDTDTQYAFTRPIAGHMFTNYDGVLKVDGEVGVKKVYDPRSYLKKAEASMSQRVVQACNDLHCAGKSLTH
* = called active by the depositor; . = no result given; + = active, no number. Compounds with a hit are over-represented: about 4.2% of the library has one in this group of screens.

SMILES	BJeLR viability	PrPC TRFRET	GDH-TPI inh	RecA intein inh	Mtb FBA inh
Cc1ccc2nc(C)c(C(=O)N/N=C/c3ccco3)cc2c1	-12	-3	7	-1	3
CN(CCc1ccccc1)C(=O)c1ccc2c(c1)ncn2C1CCCCC1	.	-2	.	.	.
O=C(/C=C/c1ccco1)Nc1cc(Cl)ccc1C(=O)O	-1	-7	28	4	-1
COC(=O)c1cc(-c2ccc(C(C)(C)C)cc2)c(=O)n2c1CCC2	.	8	.	.	.
CCc1c(C)c2ccc(OCC(=O)OC(C)C)c(C)c2oc1=O	-2	-2	4	1	11
O=C(NCCCc1ccccc1)OC1CC2CC1[C@H]1CCCCN1[C@H]2Cc1ccccc1 (some centres undefined)	.	-1	.	.	.
COC(=O)Cc1c(C)c2ccc(OCC(=O)NC3CCS(=O)(=O)C3)cc2oc1=O (centres undefined)	-3	-2	7	0	140*
O=[N+]([O-])c1cc(/C=N/Nc2nc3ccccc3[nH]2)c(O)cc1O	10	-16	.	40*	.
COC(=O)[C@]12C[C@H](CC(=O)NCCC(C)C)C(=O)N(Cc3ccccc3)C1=C[C@H](C(C)(C)C)O[C@@H]2C	.	8	.	.	.
C/C(=N\Nc1cccc(C(=O)O)c1)c1cc2ccccc2o1	4	-7	48*	.	-2
C[C@@H]1[C@@H](c2ccccc2)c2cc3ccccc3nc2-c2nc3ccccc3cc2[C@@H]1C(=O)N1CCCC1	.	9	.	.	.
Cc1ccc(-c2nc3c(=O)n(-c4ccccc4)c4c(c(=O)n(C)c(=O)n4C)c3o2)cc1	7	5	0	-2	2
Cc1cc(=O)oc2c(C)c(OC(C)C(=O)NCCN3CCOCC3)ccc12 (centres undefined)	-8	6	5	-2	13
O=S1(=O)c2c(NCc3ccco3)cccc2Oc2ccccc2CN1Cc1cn(Cc2ccc(C(F)(F)F)cc2)nn1	.	-4	.	.	.
O=C(NNC(=O)c1ccncc1)Nc1ccc(N=Nc2ccccc2)cc1	.	1	37*	.	-2
CC[C@@H]1C(c2ccccc2)=NN(c2ccc(Br)cc2)[C@H]1C(=O)N1CCOC1=O	.	5	13	.	18
CCn1c2ccccc2c2cc(/C=N/NC(=O)c3ccc(O)cc3)ccc21	-15	9	36*	-1	15
COc1cccc(NC(=O)C2CCCN2C(=O)NC2CCC(C)CC2)c1 (centres undefined)	.	6	.	.	.
O=C1/C(=C/c2cccnc2)CC/C1=C\c1cccnc1	0	-2	54*	4	-4
COc1cc(C(=O)N/C(=C\c2cn(C)c3ccccc23)C(=O)NCCN2CCOCC2)cc(OC)c1OC	5	-8	41*	0	-2
N#Cc1nc(/C=C/c2ccccc2)oc1NCCCN1CCOCC1	5	-14	26	-46	+
COc1ccc(CNC2CCC23CCC(c2ccccc2)CC3)cc1OC (centres undefined)	.	-2	.	.	.
CCN(CC)S(=O)(=O)c1ccc(N=N/C(C(C)=O)=C(/C)O)cc1	-4	-9	40*	-4	-1
O=C(NCc1ccccc1)N1CCC(c2nc3ccc(Cl)cc3[nH]2)CC1	.	3	.	.	.
COc1ccc(Cn2cc(CN3[C@H](CC(C)C)COc4cc(Br)ccc4S3(=O)=O)nn2)cc1	.	5	.	.	.
SMILES	BJeLR viability	PrPC TRFRET	GDH-TPI inh	RecA intein inh	Mtb FBA inh
Cc1ccc(N(C(=O)c2snc(C(N)=O)c2N)C(C(=O)NCC2CCCO2)c2ccc(C)o2)c(C)c1 (centres undefined)	1	-6	4	-9	23
Cc1cccc(-c2cccc3c4c([nH]c23)[C@@H]2C[C@H](N(C)C(=O)OCc3ccccc3)[C@H]([C@H](C)O)CN2CC4)c1	.	-1	.	.	.
O=C(NCCc1nc2ccccc2n1CCOc1ccc2cccnc2c1)C1CCCCC1	.	1	.	.	.
COc1cc(/C=N/NC(=O)C(=O)NCC2CCCO2)ccc1O (centres undefined)	-5	5	38*	0	-2
CCc1ccc(NC(=O)C(=O)c2cn(CC(=O)N3CCCCC3)c3ccccc23)cc1	-2	-4	37*	-1	-3
COc1cc(Cn2c3ccc(NC(=O)CCc4ccccc4)cc3c(=O)n2C)ccc1F	.	16	13	.	157*
CC(C)(C)c1ccc(/C=N/Nc2ccc(C(=O)O)cc2)cc1	4	9	42*	9	-3
COC(=O)C1=CNC=C(C(=O)OC)C1c1ccccc1Cl	.	-5	8	.	+
O=Cc1ccnc(-c2ccc(OC(=O)c3ccco3)cc2)n1	-7	4	-6	36*	3
CCN(CC)c1ccc(C=Nn2c(C)nnc2C)cc1	.	4	.	.	.
CCn1c(N)c(C(=O)N2CCOCC2)sc1=S	-5	1	31*	-2	4
